What all share (assay): NCI-60 one-dose screen, 48 h (100 = growth as untreated, 0 = no growth, -100 = all killed)
The subject of assay [1] is SK-MEL-2 melanoma. The note with it: 10 µM unless noted.
The subject of assay [2] is EKVX NSCLC. The note with it: 10 µM unless noted.
The subject of assay [3] is SN12C renal. The note with it: 10 µM unless noted.
Assay [4] relates to UO-31 renal. Particulars: 10 µM unless noted.
The test system of assay [5] is ACHN renal. The note with it: 10 µM unless noted.
The subject of assay [6] is A498 renal. The note with it: 10 µM unless noted.
The subject of assay [7] is CCRF-CEM leukemia. Particulars: 10 µM unless noted.
Assay [8] concerns MOLT-4 leukemia. Particulars: 10 µM unless noted.
The subject of assay [9] is SR leukemia. The note with it: 10 µM unless noted.
Assay [10] concerns RPMI-8226 leukemia. The note with it: 10 µM unless noted.
Assay [11] concerns OVCAR-8 ovarian. The note with it: 10 µM unless noted.
For assay [12], the system named is OVCAR-5 ovarian. Particulars: 10 µM unless noted.
The test system of assay [13] is OVCAR-4 ovarian. The note with it: 10 µM unless noted.
Assay [14] deals with SK-OV-3 ovarian. Particulars: 10 µM unless noted.
Assay [15] relates to IGROV1 ovarian. Particulars: 10 µM unless noted.
Assay [16] has as its system OVCAR-3 ovarian. Particulars: 10 µM unless noted.
Assay [17] concerns HS 578T breast. Particulars: 10 µM unless noted.
Assay [18] concerns NCI/ADR-RES ovarian. Particulars: 10 µM unless noted.
Assay [19] has as its system TK-10 renal. The note with it: 10 µM unless noted.
The test system of assay [20] is CAKI-1 renal. Particulars: 10 µM.

We go through nine compounds from PubChem BioAssay (NCI).

About 83,000 compounds went through this panel and 20% of them were active in at least one assay; those are over-represented in the sample as a whole.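 The endpoint reported here, percent growth, reads 100 for growth as untreated, 0 for no net growth and -100 for all cells dead.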 Unmarked numbers belong to inactive results. Active and inactive are the calls of the source. The calls were made as follows: active = growth percent below 10; inactive = the rest.

As for `c1ccc(-c2nc3sc(C(c4ccccc4)c4ccccc4)nn3c2-c2ccccc2)cc1`, the growth was 81.3% in assay [1]; 89.8% in assay [2]; 93.8% in assay [3]; 90.8% in [4]; 97.5% in assay [5]; 87.6% in [6]. Besides, the growth in [7] was 100%; in [8], 107%; in assay [9], 80.6%; in assay [10] it was 108%; in assay [11] it was 104%; in assay [12] it was 103%. In addition, the growth is 103% in assay [13]; 94.7% in assay [14]; 86.4% in assay [15]; 100% in [16]; 106% in [17]; 95.3% in [18].

Turning to `COc1ccc(CNc2nc3ccccc3c3c(=O)c4ccccc4sc23)cc1OC`, the growth is 102% in assay [1]; 84.3% in assay [2]; 82.5% in assay [3]; 85% in assay [4]; 40.2% in assay [5]; 64.2% in [6]. Also, the growth in [7] is 84.8%; in assay [8], 86.6%; in assay [9] it was 65.3%; in [10] it was 87.3%; in assay [11] it was 64.8%; in assay [12], 97.2%. The growth is 62.1% in [13]; 81.9% in assay [14]; 80.6% in assay [15]; 82.6% in assay [16]; 65.8% in [17]; 74.3% in [18].

As for `Fc1ccc(Nc2ncnc3ccc(-c4cn[nH]c4)cc23)cc1Cl`, the growth in [1] was 45.3%; in assay [2], 22.4%; in assay [3] it was 56.8%; in assay [4], 45.6%; in assay [5], 26.1%; in assay [6], 7.79% (active). Also, the growth in [7] was 75.3%; in assay [8] it was 56.7%; in assay [9], 0.823% (active); in [11], 44.1%; in assay [12], 75.7%; in [13], 55.5%. The growth in [14] was -11.6% (active); in [15], 5.6% (active); in assay [16], 50.6%; in assay [17], 31.4%; in assay [18], 51.6%.

For `CC(C)(C)OC(=O)NCc1cccc(N=C=S)c1`, the growth in assay [1] was 41.9%; in assay [2], 71.6%; in assay [3], 69.6%; in assay [4], 49.2%; in assay [5], 61.5%; in assay [6], -11.6% (active). The growth is 3.13% (active) in [7]; -24.6% (active) in assay [8]; -4.27% (active) in [9]; -38.9% (active) in assay [10]; 64.4% in assay [11]; 65.2% in [12]. Also, the growth in assay [13] was 57.1%; in assay [14], 88.2%; in [15] it was 43.1%; in [16] it was 60.1%; in [17], 66.1%.

For `c1ccc([Se]CCCN2CCN(CCC[Se]c3ccccc3)CC2)cc1`, the growth in [1] was 121%; in assay [2], 1.25% (active); in assay [3], 104%; in assay [19], 129%; in assay [5], 100%; in assay [20] it was -23.6% (active). In addition, the growth is 116% in assay [6]; 105% in [7]; 127% in assay [8]; 126% in assay [9]; 119% in assay [11]; 121% in assay [12]. The growth in assay [13] is 101%; in assay [14], 113%; in assay [15], 103%; in [16] it was 116%; in assay [17] it was 110%; in [18], 101%.

Turning to `CC(C)[C@@H]1NC(=O)[C@]2(C)CSC(=N2)c2ccnc(c2)CNC(=O)C[C@@H](/C=C/CCS)OC1=O`, the growth was -28.2% (active) in [1]; 31.4% in [2]; 27.8% in assay [3]; 12% in [4]; 6.6% (active) in assay [5]; -77% (active) in [6]. In addition, the growth is 16% in [7]; 8.13% (active) in assay [8]; 7.26% (active) in assay [9]; -18.5% (active) in assay [10]; -3.79% (active) in assay [11]; 18.2% in assay [12]. Also, the growth is 27.3% in assay [13]; -7.53% (active) in assay [14]; 0.54% (active) in [15]; -6.18% (active) in [16]; 9.92% (active) in assay [17].

Regarding `COC(=O)c1ccc2c(c1)Oc1ccc(Cl)cc1-c1cc(C)nn1-2`, the growth in assay [1] was 100%; in assay [2], 66.9%; in assay [3], 51.8%; in assay [4] it was 82.2%; in [5], 22.6%; in assay [6], 62.7%. Also, the growth in [7] is 78.8%; in assay [8], 99.9%; in assay [9], 69.9%; in assay [10], 74.9%; in assay [11], 72.8%; in [12], 91.2%. The growth is -6.66% (active) in [13]; 53.5% in assay [14]; 61.8% in assay [15]; 39% in assay [16]; 55.1% in [17]; 73.4% in [18].

Consider `Cn1cnc([N+](=O)[O-])c1N1c2ccncc2Sc2ccncc21`, for which the growth was 94.2% in [1]; 78.8% in [2]; 113% in assay [3]; 132% in assay [19]; 75.8% in assay [5]; 85.7% in assay [20]. Besides, the growth in [6] was 93.1%; in [7], 94.7%; in assay [8] it was 91.6%; in [10], 85.8%; in assay [11], 83.4%; in assay [12], 99.7%. Besides, the growth in assay [13] was 179%; in assay [14] it was 92.2%; in [16] it was 92.7%; in [17], 98.2%; in assay [18], 97.1%.

Turning to `CN1CCN(Cn2nc(-c3cc(Cl)cc(Cl)c3Cl)n(/N=C/c3ccc(Cl)cc3)c2=S)CC1`, the growth in assay [1] is 97.6%; in assay [2], 118%; in assay [3], 96.4%; in assay [19] it was 94.6%; in [5], 100%; in assay [6] it was 97.8%. Besides, the growth in assay [7] is 33.4%; in assay [8], 59%; in assay [9], 38.7%; in assay [10], 96.3%; in assay [11], 93.5%; in assay [12], 96.3%. Moreover, the growth in assay [13] is 94.5%; in [14], 101%; in assay [15], 108%; in assay [17], 112%; in assay [18], 96.6%.
